Results with a measured potency or affinity are listed apart. Activity calls are given as the source filed them.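 Rule for the calls: active = fitted dose curve reaches 40% lysis signal rise at or below the highest valid concentration tested for that sample; inconclusive = flat fit between 30% and 70%, or poor curve fit; inactive = signal falls, stays flat within 30%, or no crossing.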
experiment: inducers of Cryptococcus neoformans cell lysis, dose response, AK release luminescence, cherry-picks (AID 687000);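 note: luminescent detection of adenylate kinase leaking from lysed yeast; 0% = median neutral control signal and 100% = double that signal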; details: C. neoformans lysis, adenylate kinase release luminescence, 4 h, 100% = twice the neutral-control signal; series mostly up to 15 µM; lysis activity: at the top concentration

Lysis activity, inactive:
c1ccc(-n2ncc3c(NCc4ccc5c(c4)OCO5)ncnc32)cc1 -33.4%
CCC(=O)Nc1ccc2c(c1)OC[C@H](C)N(C(=O)c1ccc(F)cc1)C[C@@H](C)[C@@H](OC)CN(C)C2=O 13.4%
Cc1cccc(C)c1NC(=O)C1CCCN1C(=O)OC(C)(C)C (centres undefined) -8.18%
Cc1noc(C)c1NC(=O)N(C)C[C@H]1Oc2ccc(NC(=O)C3CC3)cc2CC(=O)N([C@@H](C)CO)C[C@H]1C 6.92%
CC12CC3CC(C)(C1)CC(C(=O)NC(=S)N1CCCCC1)(C3)C2 3.12%
CCCN1C(=O)C(O)(C2CC(=O)CC(C)(C)O2)c2ccccc21 (centres undefined) 7.78%
C[C@H](CO)N1C[C@H](C)[C@H](CN(C)Cc2ccccc2F)Oc2cc(C3=CCCC3)ccc2S1(=O)=O -3.25%
CCCC(=O)Nc1ccc2c(c1)OC[C@H](C)N(Cc1ccccn1)C[C@H](C)[C@H](OC)CN(C)C2=O 27.9%
Cc1noc(C)c1S(=O)(=O)Nc1ccc2c(c1)C(=O)N([C@@H](C)CO)C[C@@H](C)[C@H](CN(C)Cc1ccc3c(c1)OCO3)OCCCC[C@H](C)O2 -0.817%
Cc1cc(OCC(=O)NC(C)c2ccccc2)ccc1[N+](=O)[O-] (centres undefined) -0.041%
O=C(C[C@H]1CC[C@@H]2[C@H](COC[C@H](O)CN2CC2CCOCC2)O1)NCc1ccc(Cl)cc1 51.2%
CCNC(=O)CN(c1ccc(Cl)cc1)S(=O)(=O)c1ccccc1 -8.47%
Cc1cc(C)c(NC(=O)CN2CCCCCC2)c(C)c1 1.53%
CNC(=O)CN(c1ccc(OC)cc1)S(=O)(=O)c1ccc(F)cc1 9.76%
